Measurements taken from PubChem BioAssay (NCATS).
Inconclusive results are not listed. Activity calls are given as the source filed them. Calls follow the shape of the dose curve; as a rule, active = well fitted curve in the direction sought with a large enough effect; inconclusive = small, poorly fitted or top-dose-only effect, or another doubt; inactive = no such curve, though single readings can be large; an effect the other way counts as inactive or inconclusive.

Columns and labels:
[1] = Quantitative High-Throughput drug screen in 47 multiple myeloma cell lines against the NCATS MIPE library collection: MOLP8_DSMZ cell viability assay (AID 1918977); also: nearly all actives have a fitted effect of over 45% in size
Method in brief: (§1)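 Plated at 500 cells per well, myeloma lines received MIPE 4.0 compounds by pin tool. Following 48 h culture at 37 °C, CellTiter-Glo luminescence gave viability relative to DMSO and media-only controls.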

[2] = Quantitative High-Throughput drug screen in 47 multiple myeloma cell lines against the NCATS MIPE library collection: NCIH929_DSMZ cell viability assay (AID 1918978); also: nearly all actives have a fitted effect of over 35% in size
Method in brief: as §1

[3] = Quantitative High-Throughput drug screen in 47 multiple myeloma cell lines against the NCATS MIPE library collection: OCIMY1_PLB cell viability assay (AID 1918979); also: nearly all actives have a fitted effect of over 35% in size;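 as to viability: series mostly up to about 46 µM; 100% = DMSO-only wells and 0% = cell-free media-only wells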
Method in brief: as §1

[4] = Quantitative High-Throughput drug screen in 47 multiple myeloma cell lines against the NCATS MIPE library collection: MM1S_ATCC cell viability assay (AID 1918980); also: nearly all actives have a fitted effect of over 45% in size
Method in brief: as §1

[5] = Quantitative High-Throughput drug screen in 47 multiple myeloma cell lines against the NCATS MIPE library collection: MM1R_ATCC cell viability assay (AID 1918981); also: nearly all actives have a fitted effect of over 35% in size
Method in brief: as §1

[6] = Quantitative High-Throughput drug screen in 47 multiple myeloma cell lines against the NCATS MIPE library collection: KMS28PE_JCRB cell viability assay (AID 1918983); also: nearly all actives have a fitted effect of over 35% in size
Method in brief: as §1

[7] = Quantitative High-Throughput drug screen in 47 multiple myeloma cell lines against the NCATS MIPE library collection: KMS34_JCRB cell viability assay (AID 1918985); also: nearly all actives have a fitted effect of over 40% in size
Method in brief: as §1

[8] = Quantitative High-Throughput drug screen in 47 multiple myeloma cell lines against the NCATS MIPE library collection: OCIMY7_PLB cell viability assay (AID 1918987); also: nearly all actives have a fitted effect of over 65% in size
Method in brief: as §1

[9] = Quantitative High-Throughput drug screen in 47 multiple myeloma cell lines against the NCATS MIPE library collection: U266_ATCC cell viability assay (AID 1919864); also: nearly all actives have a fitted effect of over 35% in size;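 as to viability (% of DMSO control): 0% = media-only wells without cells and 100% = DMSO-only wells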
Method in brief: as §1

[10] = Quantitative High-Throughput drug screen in 47 multiple myeloma cell lines against the NCATS MIPE library collection: XG6_PLB cell viability assay (AID 1919865); also: nearly all actives have a fitted effect of over 40% in size
Method in brief: as §1

[11] = Quantitative High-Throughput drug screen in 47 multiple myeloma cell lines against the NCATS MIPE library collection: XG1_PLB cell viability assay (AID 1919866); also: nearly all actives have a fitted effect of over 35% in size
Method in brief: as §1

[12] = Quantitative High-Throughput drug screen in 47 multiple myeloma cell lines against the NCATS MIPE library collection: VP6_DJ cell viability assay (AID 1919867); also: nearly all actives have a fitted effect of over 40% in size
Method in brief: as §1

[13] = Quantitative High-Throughput drug screen in 47 multiple myeloma cell lines against the NCATS MIPE library collection: PE2_PLB cell viability assay (AID 1919869); also: nearly all actives have a fitted effect of over 35% in size
Method in brief: as §1

[14] = Quantitative High-Throughput drug screen in 47 multiple myeloma cell lines against the NCATS MIPE library collection: PCM6_Riken cell viability assay (AID 1919870); also: nearly all actives have a fitted effect of over 30% in size
Method in brief: as §1

[15] = Quantitative High-Throughput drug screen in 47 multiple myeloma cell lines against the NCATS MIPE library collection: OCIMY5_PLB cell viability assay (AID 1918988); also: nearly all actives have a fitted effect of over 65% in size
Method in brief: as §1

[16] = Quantitative High-Throughput drug screen in 47 multiple myeloma cell lines against the NCATS MIPE library collection: OPM1_PLB cell viability assay (AID 1918989); also: nearly all actives have a fitted effect of over 40% in size
Method in brief: as §1

[17] = Quantitative High-Throughput drug screen in 47 multiple myeloma cell lines against the NCATS MIPE library collection: SKMM1_PLB cell viability assay (AID 1919863); details: SKMM1 myeloma viability, CellTiter-Glo ATP, 48 h; viability: active compounds read low; also: nearly all actives have a fitted effect of over 35% in size; as to viability: series mostly up to about 46 µM
Method in brief: as §1

[18] = Quantitative High-Throughput drug screen in 47 multiple myeloma cell lines against the NCATS MIPE library collection: UTMC2_PLB cell viability assay (AID 1919868); details: CellTiter-Glo ATP luminescence, 48 h; viability (% of DMSO control): at 45.8 µM; also: nearly all actives have a fitted effect of over 55% in size;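 as to viability (% of DMSO control): 100% = DMSO-only wells and 0% = media-only wells without cells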
Method in brief: as §1

[19] = Quantitative High-Throughput drug screen in 47 multiple myeloma cell lines against the NCATS MIPE library collection: LP1_DSMZ cell viability assay (AID 1918982); also: nearly all actives have a fitted effect of over 35% in size
Method in brief: as §1

[20] = Quantitative High-Throughput drug screen in 47 multiple myeloma cell lines against the NCATS MIPE library collection: L363_DSMZ cell viability assay (AID 1918984); also: nearly all actives have a fitted effect of over 40% in size
Method in brief: as §1
Potency is read from the fitted curve at half-maximal effect.

CC(C)(O)C(=O)Nc1ccc([N+](=O)[O-])c(C(F)(F)F)c1
inactive: Potency [1] | Potency [3] | Potency [5] | Potency [6] | Potency [7]
active: Potency [2] 5260 nM | Potency [4] 9350 nM | Potency [8] 7430 nM | Potency [9] 18700 nM | Potency [10] 3320 nM | Potency [11] 8330 nM | Potency [12] 8330 nM | Potency [13] 9350 nM | Potency [14] 8330 nM

COc1ccc2c(c1)[C@]13CCCCC1C(C2)N(C)CC3 (some centres undefined)
inactive: Potency [1] | Potency [2] | Potency [3] | Potency [5] | Potency [6] | Potency [7] | Potency [15] | Potency [16] | viability [17] 120% | Potency [9] | Potency [10] | Potency [11] | Potency [18] | Potency [13] | Potency [14]

CC(C)(C)[C@]1(O)C[C@@H]2OC(=O)C[C@@]23C(=O)O[C@@H]2OC(=O)[C@H](O)C213 (some centres undefined)
inactive: Potency [1] | Potency [2] | Potency [3] | Potency [4] | Potency [5] | Potency [19] | Potency [6] | Potency [7] | Potency [15] | Potency [16] | Potency [9] | Potency [10] | Potency [14]

COCC1(CO)C(=O)C2CCN1CC2 (centres undefined)
active: Potency [1] 590 nM | Potency [2] 833 nM | Potency [3] 2090 nM | Potency [4] 264 nM | Potency [5] 469 nM | Potency [19] 2640 nM | Potency [6] 18700 nM | Potency [20] 3320 nM | Potency [7] 590 nM | Potency [8] 469 nM | Potency [15] 2640 nM | Potency [17] 6620 nM | Potency [9] 2960 nM | Potency [10] 1660 nM | Potency [11] 20900 nM | Potency [12] 4180 nM | Potency [18] 11800 nM | Potency [13] 2960 nM | Potency [14] 20900 nM

Cc1ccccc1-n1c(Cn2cnc3c(N)ncnc32)nc2cccc(C)c2c1=O
active: Potency [1] 74.3 nM | Potency [2] 41.8 nM | Potency [4] 526 nM | Potency [5] 187 nM | Potency [6] 296 nM | Potency [7] 148 nM | Potency [8] 1320 nM | Potency [15] 1660 nM | Potency [16] 332 nM | Potency [17] 526 nM | Potency [10] 469 nM | Potency [11] 209 nM | Potency [12] 187 nM | Potency [18] 66.2 nM | Potency [13] 296 nM | Potency [14] 1660 nM

CCCC[N+]1(C)[C@H]2CC(OC(=O)[C@H](CO)c3ccccc3)C[C@H]1[C@H]1O[C@H]12 (some centres undefined)
inactive: Potency [2] | Potency [3] | Potency [4] | Potency [5] | Potency [19] | Potency [6] | Potency [20] | Potency [7] | Potency [15] | Potency [9] | Potency [10] | Potency [18] | Potency [13] | Potency [14]

C[C@]12COC(=O)C[C@@H]1CC[C@@H]1[C@H]2CC[C@@]2(C)[C@H]1CC[C@]2(C)O
inactive: Potency [2] | Potency [3] | Potency [4] | Potency [5] | Potency [6] | Potency [20] | Potency [15] | Potency [16] | Potency [9] | Potency [11] | Potency [13]

NC1=NC(=O)N2CC12 (centres undefined)
active: Potency [2] 9350 nM | Potency [8] 20900 nM | Potency [10] 9350 nM | Potency [11] 11800 nM | Potency [13] 13200 nM | Potency [14] 8330 nM
inactive: Potency [3] | Potency [4] | Potency [5] | Potency [19] | Potency [7]

COC1=CC(C)=C[C@@H](C)[C@@H](O)[C@@H](C)CC(C)=CC=C[C@H](OC)[C@H]([C@@H](C)[C@@H](O)[C@H](C)[C@@]2(O)C[C@@H](O)[C@H](C)[C@@H](C(C)C)O2)OC1=O
active: Potency [1] 4.2 nM | Potency [3] 3.7 nM | Potency [4] 1480 nM | Potency [5] 1660 nM | Potency [19] 2.1 nM | Potency [6] 14800 nM | Potency [7] 3 nM | Potency [16] 23.5 nM | Potency [10] 1 nM | Potency [18] 1 nM | Potency [13] 11.8 nM | Potency [14] 9350 nM

CC(=O)N(C)c1cccc(-c2ccnc3c(C(=O)c4cccs4)cnn23)c1
inactive: Potency [1] | Potency [3] | Potency [6] | viability [17] 119% | Potency [10] | Potency [11] | Potency [13] | Potency [14]

COc1cc2cc(c1Cl)N(C)C(=O)C[C@H](OC(=O)C(C)C)[C@]1(C)O[C@H]1[C@H](C)[C@@H]1C[C@@](O)(NC(=O)O1)[C@H](OC)C=CC=C(C)C2
inactive: Potency [1] | Potency [2] | Potency [4] | Potency [5] | Potency [6] | Potency [7] | Potency [8] | Potency [15] | Potency [16] | viability [17] 50.1% | Potency [9] | Potency [10] | Potency [11] | Potency [18] | Potency [13] | Potency [14]
